# From ChEMBL document CHEMBL3988442, “University of Dundee, Small-Polar-MMV Screening Library” (2021)
# Among all 69,000 compounds or so, about 950 (1.4%) showed an effect of 50% or more. The list comes from a sample in which strong results are over-represented; it also holds similar structures and randomly drawn compounds.
# Test system: Mycobacterium tuberculosis
# Test: Cornell M. t heat shock assay; note: in the data most compounds retested in dose-response had high values
# Type: functional, organism-based
# Parameters: dose or concentration left out as unconfirmed
row,Structure (SMILES),Percent Effect [%]
1,Cc1cc(C(F)(F)F)nc(CCNC(C)Cn2ccnc2)n1 (stereo not given),103.9
2,CN(C(=O)C1CCCCC1)[C@@H]1CCC[C@@H](N2CCOCC2)[C@@H]1O,-6.532
3,Cc1cnn(CC2CCCN2CC(=O)Nc2cc(C)nn2C)c1 (stereo not given),19.4
4,Cc1cnn(CC(C)NCc2nc(-c3ccccn3)no2)c1 (stereo not given),-11.38
5,CC(C)OCc1nn(C)c2c1CN(Cc1cccs1)CC2.O=CO,3.631
6,Cc1noc(C)c1CCC(=O)N1CCN(CCn2cccn2)CC1,-5.618
7,Cc1cc(NC2CCCN(Cc3ccc(F)cc3)C2)n2nc(C)cc2n1 (stereo not given),55.79
8,Cc1nc(CN2C[C@@H]3CN(C(=O)c4ccnnc4)C[C@@H]3C2=O)cs1.O=C(O)C(F)(F)F,0.6336
9,Cn1cc(N2C(=O)CC[C@@H]3[C@H]2CCN3Cc2nccs2)cn1.O=C(O)C(F)(F)F,-19.88
10,COCCN1C(=O)CC(N2CCN(c3ccc(F)cc3)CC2)C1=O (stereo not given),-16.16
11,O=C(c1ccc(-c2cccc3c2CCNC3)o1)N1CCOCC1,23.74
12,CSc1[nH]nc(NC(=O)c2cccs2)c1C#N,104.2
13,CS(=O)(=O)NCc1cnc2n1CCN(Cc1ccccn1)CC2.O=C(O)C(F)(F)F,-38.1
14,CC(C)CN1C[C@H]2CCN(Cc3cccnc3)CC[C@H]2S1(=O)=O.O=C(O)C(F)(F)F.O=C(O)C(F)(F)F,-7.462
15,CC1c2ncc(CN3CCN(C)CC3)n2CCN1Cc1ccsc1.O=C(O)C(F)(F)F.O=C(O)C(F)(F)F.O=C(O)C(F)(F)F (stereo not given),-30.83
16,COCC1CC2(CCN(c3ccc(C)nn3)CC2)CN1C(C)C.O=C(O)C(F)(F)F (stereo not given),-4.94
17,c1cnc(N2C[C@@H]3CC[C@H](C2)N(Cc2ccsc2)C3)nc1,15.45
18,Cc1ccc(C(=O)N2C[C@@H]3CC[C@H](C2)N(Cc2ccccc2)C3)cn1,-13.46
19,O=C(NCC1CC1)c1nnc2ccc(Cl)cc2n1,102.8
20,CC(C)c1cc(NCC(O)c2ccc(F)cc2)n2nccc2n1 (stereo not given),13.68
21,Cc1nc(CN2CCc3ncnc(C)c3CC2)cs1.O=C(O)C(F)(F)F,2.444
22,CCc1cccc2c(CC(=O)N(C)CCN(C)C)c(C)[nH]c12.O=C(O)CC(O)(CC(=O)O)C(=O)O,1.394
23,c1ccc2c(c1)CN(c1ncnc3sc4c(c13)CCNC4)CCO2,1.883
24,COc1ccc(CCNC(=O)Nc2cc(C)nn2C)cc1,8.379
25,Cc1noc(C(C)C)c1C(=O)NCCCN1CCNCC1.Cl,0.9177
